Only some compounds are listed: those with a hit (about 17% of all), similar ones and a draw of the others.
TDP1 cell CPT = growth inhibition of DT40 Tdp1-/-;hTDP1 cells with camptothecin (screen for TDP1 inhibitors); chicken DT40 Tdp1-/-;hTDP1 cells + 20 nM CPT, ATP luminescence, 48 h; Potency, µM (titrated, usually from 46.2 µM), most hits filed as inhibitors; 12% of 420,000 active; AID 686979; note: nearly all actives have a fitted effect of over 55% in size
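Chicken DT40 Tdp1-/- cells complemented with human TDP1, 400 cells/well, exposed to compounds plus 20 nM camptothecin for at least 48 h at 37 C; viability read as ATP content by CellTiter-Glo luminescence.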
TDP1 inh = TDP1 (human) enzyme inhibition | recombinant TDP1, AlphaScreen DNA substrate cleavage | Q9NUW8 | 0.28% of 350,000 active | Potency, µM (highest dose often 130 µM), usual class: inhibitors; note: nearly all actives have a fitted effect of over 40% in size
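Steps: enzyme plus compound, 15 min RT; add biotin/phosphotyrosine-FITC oligonucleotide (15 nM final), react 5 min; add donor/acceptor beads (10 ug/ml final), 10 min; read AlphaScreen. Tdp1 at 1 nM final.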
DT40 TDP1 no CPT = qHTS for Inhibitors of human tyrosyl-DNA phosphodiesterase 1 (TDP1): qHTS in cells in absence of CPT; DT40 Tdp1-/- hTDP1 cells, no CPT, ATP luminescence, 48 h; AID 686978, 2013; 15% of 420,000 active; Potency, µM (series often up to 46.2 µM), most hits filed as inhibitors; note: nearly all actives have a fitted effect of over 55% in size
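Stably hTDP1-transfected Tdp1-null chicken DT40 cells were treated with library compounds minus camptothecin and grown for at least 48 hr at 37 °C, after which cellular ATP was quantified by luminescence.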
ClpP mod = qHTS Assay for Activators of ClpP. ATP-dependent Clp protease proteolytic subunit (Bacillus subtilis (strain 168)), P80244. 1.9% of 340,000 active. purified B. subtilis ClpP, FRET peptide cleavage, 20 min. Potency, µM (highest dose often 57.5 µM); active = well fitted falling curve with a large enough effect; inconclusive = small, poorly fitted or top-dose-only effect; inactive = no such curve, though single readings can be large or run the other way; note: the source files actives as falling curves though it sought activators and does not explain the sign; nearly all actives have a fitted effect of over 65% in size
Target sequence (P80244 whole entry, looked up): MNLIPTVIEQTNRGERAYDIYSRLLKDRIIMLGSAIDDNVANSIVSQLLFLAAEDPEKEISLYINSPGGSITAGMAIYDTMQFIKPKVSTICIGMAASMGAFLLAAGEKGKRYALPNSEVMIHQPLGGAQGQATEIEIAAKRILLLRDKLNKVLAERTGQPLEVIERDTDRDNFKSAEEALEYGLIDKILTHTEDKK
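Buffer: 100 mM Tris/HCl pH8, 100 mM KCl, 0.05% low protease BSA, 2.5% glycerol, 0.01% Tween-20. ClpP 10 microg/mL final; 20 min RT; delta FRET normalized to ADEP and DMSO controls.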
A number is an active result; . = inactive; ? = inconclusive; / = not tested or not shown; [ ] = dose if it differs, or a comment. Unless noted, calls come from the whole dose curve; as a rule, active = well fitted curve in the direction sought with a large enough effect; inconclusive = small, poorly fitted or top-dose-only effect, or another doubt; inactive = no such curve, though single readings can be large; an effect the other way counts as inactive or inconclusive.

SMILES | TDP1 cell CPT | TDP1 inh | DT40 TDP1 no CPT | ClpP mod
COc1ccc(-c2ccc(C(=O)N(C)Cc3csc(C)n3)c(N3CCC(N4CCc5ccccc5C4)CC3)n2)cc1 | .[9.04 µM] | / | . | /
Cc1ccc(-n2ncc(C(=O)NCCc3ccsc3)c2C2CCN(C(=O)OC(C)(C)C)CC2)cc1C | 16.4µM | . | 16.4µM | .
CCOC(=O)[C@]12CCCC=C1N(Cc1cccc3ccccc13)C(=O)[C@H](CC(=O)NCCCCc1ccccc1)C2 | ? | / | ? | .
N#CC1=C(N)Oc2cc(N)ccc2C1c1ccc(Cl)cc1 (stereo not drawn) | . | . | . | /
CCC(C)(C)NC(=O)C(c1ccccc1F)N(Cc1ccco1)C(=O)c1csnn1 (stereo not drawn) | . | . | ? | .
COc1ccccc1NC(=O)N(C)C[C@H]1OCc2cnnn2CCCC(=O)N([C@H](C)CO)C[C@@H]1C | . | / | . | .
O=C(OCC(=O)N1CCCC1=O)c1nc(Cl)c(Cl)c(Cl)c1Cl | . | 44.7µM | . | .
COc1cc(C2C(=O)N(C3CCCCC3)CC(=O)N2CCC2=CCCCC2)ccc1OC(C)C (stereo not drawn) | . | . | . | .
Cn1ccc2c(OCC(=O)NCc3ccccc3Cl)cccc2c1=O | ? | . | 18µM | ?
CCOC(=O)C1=C(C)N(Cc2ccccc2)C(=O)NC1c1ccccc1OS(=O)(=O)c1ccccc1[N+](=O)[O-] (stereo not drawn) | 10µM | / | 9.2µM | .
CC(C)N1CN(c2ccccc2)C(=S)N(c2ccccc2)C1 | ? | . | 23.1µM | /
Nc1nc(-c2ccccn2)nc(N)c1Cc1ccccc1F | 5.8µM | . | 4.61µM | /
O=C(CSc1ncnc2scc(-c3ccc(F)cc3)c12)c1ccc2c(c1)OCCO2 | 21µM | . | 18µM | .
O=C(/C=C/c1ccc(OCCCF)cc1)Nc1ccnc(-c2ccncc2)n1 | ? | . | 23µM | /
COc1cc(NC(=O)CCC(=O)Nc2ccc3nc(N4CCOCC4)cc(C)c3c2)cc(OC)c1OC | . | . | ? | 25µM
CC(=O)N1CCN(c2ccc(NC(=O)c3ccc4c(c3)OCCO4)cc2)CC1 | . | . | . | .
CCc1nnc(NC(=O)c2ccc(S(=O)(=O)N(C)Cc3ccccc3)cc2)o1 | 16µM | . | 21µM | .
Cc1cccc(OCCSc2nc3ccccc3n2CCC(=O)O)c1 | ? | . | . | .
COC(=O)C1CCN(Cc2ccc3c(c2)CN(C(=O)c2cc(C)oc2C)CCO3)CC1 | .[9.04 µM] | / | . | /
O=C(CCl)Nc1cn(-c2ccccc2)nc1-c1ccc(F)cc1 | 4.61µM | . | 3.66µM | .
COc1ccc(C2c3[nH]c4ccccc4c3CC3C(=O)N(CCc4ccc(OC)c(OC)c4)CC(=O)N32)cc1 (stereo not drawn) | .[9.04 µM] | . | .[9.04 µM] | /
Cc1c(C(=O)N2CCN(c3ccccc3F)CC2)sc2nc(-c3ccccc3)cn12 | ? | . | ? | .
CCn1cc(C(=O)NCCc2ccc(Cl)cc2)c(=O)c2cc(S(=O)(=O)N3CCOCC3)ccc21 | . | . | . | .
COC(=O)c1cccc(CC2(C)C(=O)Nc3cc(-c4ccccc4Cl)ccc32)c1 (stereo not drawn) | 16.4µM | / | ? | .
O=S(=O)(NNc1ncc(C(F)(F)F)cc1Cl)c1ccc(F)cc1F | ? | . | 21µM | .
Clc1ccccc1C1=Nn2c(nnc2-c2ccco2)SC1 | . | . | ? | /
COc1cc(Cl)c(C)cc1NC(=O)NC1COc2ccccc2C1 (stereo not drawn) | . | . | . | .
O=C1CCC=C1[C@@H](O)CCc1ccccc1 | / | .[21 µM] | / | /
Cn1c(=O)cc(SCC(=O)N2CCCC2)c2ccccc21 | . | . | . | 28µM
